# According to PubChem BioAssay:
# Values joined by “and” are separate entries in the source; they are usually repeats but may differ in a detail not shown here. Identical values can stand only once. For some of these results: Measured potencies and affinities stand elsewhere. Active and inactive are the calls of the source.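 Rule for the calls, unless noted: active = thallium flux through the channel raised or lowered by more than 3 SD from vehicle-only wells, actives on both sides; inactive = the rest.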
# How the values were obtained:
# [1] = blockers of polyQ-driven CASP3 activation – cell-based (AID 1583); conditions: polyglutamine-induced caspase-3 activation, cell assay; stronger effect = higher value;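 tested at 10 µM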
# [2] = yeast 75Q aggregation reduction – 75Q-TubU reporter (AID 1593); conditions: Yeast 75Q polyglutamine aggregation reporter
# [3] = restoration of touch response, mutant HTT neurons – whole organism, C. elegans mechanosensory neurons, N-terminal huntingtin (AID 1599); conditions: C. elegans polyQ-huntingtin mechanosensory neurons, stronger effect = higher value
# [4] = blockers of cytochrome c efflux from mitochondria – biochemical, purified mitochondria (AID 1603); conditions: stronger effect = lower value;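 note: mouse liver mitochondria challenged with calcium chloride; signal normalized to the plate average as 100%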
# [5] = polyglutamine aggregate formation blockers (AID 1604); conditions: polyglutamine-induced protein aggregation inhibition assay; stronger effect = higher value; tested at 2.5 µM
# [6] = glutamate transport activators, MN-1 cells, MN-1 cell line (AID 1612); conditions: MN-1 motor neuron cells, stronger effect = higher value;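 note: tested at 1 µM final; 0% = mean of DMSO vehicle wells on each plate; positive means more glutamate uptake than control and negative means less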
# [7] = 75Q-TubH aggregate inhibition, S. cerevisiae, yeast (AID 1616); conditions: S. cerevisiae 75Q-TubH polyglutamine aggregation suppression; stronger effect = higher value
# [8] = compounds altering viability of human ES cells (AID 493140; call rule not given here;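 note: cells exposed to compounds for four days before counting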); conditions: human embryonic stem cell survival screen; stronger effect = higher value
# [9] = signal quenchers or enhancers, Cy5 substrate/SSB – biochemical, NIH Clinical Collection, E. coli SSB, artefact control for HCV NS3 helicase inhibitor project (AID 743268; call rule not given here); conditions: Cy5-oligo bound E. coli SSB, fluorescence interference
# [10] = modulation of C. elegans fzo-1 (AID 1259413; call rule not given here;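 note: fzo-1 mutant C. elegans worms in liquid wells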); conditions: C. elegans fzo-1 modulator screen, mean read-out; stronger effect = higher value
# [11] = galactose survival enhancers in mitochondrial complex I cybrids – cell-based, galactose medium, ATP luminescence, primary screen (AID 1645843;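 active = z-score of at least 1.8 in each of two replicates, scored against plate mean and spread of sample wells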;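 note: positive z means more ATP and so rescue of galactose-driven cybrid death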); conditions: complex I mutant cybrid cells, 72 h, stronger effect = higher value
# F380Y/beta1 = assay: BK channel mutant inhibitors and activators – cell-based, U2OS BacMam, thallium flux, beta subunits, selectivity assay, profiling panel (AID 1259406); conditions: U2OS BacMam BK variants, at 30 µM;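 note: initial slope of Thallos dye fluorescence rise after thallium is added; log ratio against the mean of 0.3% DMSO vehicle wells on the same plate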
# F380Y/beta4 = assay: as above; conditions: U2OS BacMam BK variants, at 30 µM
# R275C = assay: as above; conditions: U2OS BacMam BK variants, at 30 µM
# R275C/beta1 = assay: as above; conditions: U2OS BacMam BK variants, at 30 µM
# R275C/beta2Delta = assay: as above; conditions: U2OS BacMam BK variants, at 30 µM
# R275C/beta4 = assay: as above; conditions: U2OS BacMam BK variants, at 30 µM
# R275C/Slo1WT/beta2 = assay: as above; conditions: U2OS BacMam BK variants, at 30 µM
# [12] = P. berghei load reduction in hepatocytes – cell-based, HepG2, luciferase luminescence, HepG2 viability, primary screen (AID 624349; in the data active = parasite load remaining mostly below about 12%, no sharp cut-off; inactive = mostly above about 10%;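 note: 100% = mean of DMSO negative control wells on the same plate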); conditions: P. berghei liver stage in HepG2, luciferase luminescence, concentration not given here; parasite load remaining: stronger effect = lower value; viability: measured here: HepG2 viability without parasites
Compound,inhibition [1] [%],score [2],rescue above control [3],cytochrome c release ratio [4],inhibition of aggregation [5] [%],glutamate uptake change [6] [%],aggregation suppression score [7],survival [8],fluorescence ratio [9],mean signal [10],z-score [11],log fold change Tl+ flux (F380Y/beta1),log fold change Tl+ flux (F380Y/beta4),log fold change Tl+ flux (R275C),log fold change Tl+ flux (R275C/beta1),log fold change Tl+ flux (R275C/beta2Delta),log fold change Tl+ flux (R275C/beta4),log fold change Tl+ flux (R275C/Slo1WT/beta2),parasite load remaining [12],viability [12]
CCCN(CCC)S(=O)(=O)c1ccc(C(=O)O)cc1,2.2,0.68,9.13,1.07,52.4,-14.7,0.579,6.25 (inactive),1.02 (inactive),252 (inactive),0.145 (inactive),-0.02 (inactive),-0.0299 (inactive),-0.00526 (inactive),-0.0021 (inactive),-0.000317 (inactive),-0.0261 (inactive),0.0366 (inactive),,
O=C1[C@H](CC[C@H](O)c2ccc(F)cc2)[C@@H](c2ccc(O)cc2)N1c1ccc(F)cc1,,,,,,,,,0.97 (inactive),228 (inactive),,0.33 (active),0.106 (active),-0.0195 (inactive),0.416 (active),0.12 (active),0.207 (active),0.0256 (inactive),62.8% (inactive),65.3%
CC(=O)[C@H]1CC[C@H]2[C@@H]3C[C@H](C)C4=CC(=O)CC[C@]4(C)[C@H]3[C@@H](O)C[C@]12C,,,,,,,,6.42 (inactive),0.93 (inactive),277 (inactive),-0.825 (inactive),-0.00433 (inactive),-0.0204 (inactive),-0.0356 (inactive),0.0813 (inactive),0.0373 (inactive),-0.0699 (inactive),-0.105 (inactive),57.6% (inactive) and 67.9% (inactive),84.9% and 91.5%
CC(COc1ccccc1)NC(C)C(O)c1ccc(O)cc1 (stereo not given),,,,,,,,10.8 (inactive),1 (inactive),247 (inactive),0.74 (inactive),0.0456 (inactive),0.0762 (inactive),0.0486 (inactive),0.000959 (inactive),0.0577 (inactive),0.0625 (inactive),0.0192 (inactive),51.4% (inactive) and 31.5% (inactive) and 101% (inactive),103% and 49.4% and 92.3%
COc1cc([C@@H]2c3cc4c(cc3[C@H](O)[C@H]3COC(=O)[C@H]23)OCO4)cc(OC)c1OC,,,,,,,,0.917 (inactive),1.01 (inactive),221 (inactive),0.5 (inactive),0.00363 (inactive),0.0253 (inactive),-0.0185 (inactive),0.0124 (inactive),0.0291 (inactive),0.0119 (inactive),0.00946 (inactive),94.8% (inactive) and 112% (inactive) and 73% (inactive),107% and 103% and 113%
CC(C)C1CCC(C(=O)N[C@H](Cc2ccccc2)C(=O)O)CC1 (stereo not given in full),,,,,,,,,1.01 (inactive),221 (inactive),-0.11 (inactive),0.0965 (inactive),0.075 (inactive),-0.00833 (inactive),0.0383 (inactive),0.0438 (inactive),0.0835 (active),0.0201 (inactive),83.5% (inactive) and 55.1% (inactive),68.8% and 167%
Cc1cccc(Nc2ccncc2S(=O)(=O)NC(=O)NC(C)C)c1,,,,,,,,8.33 (inactive),1.01 (inactive),241 (inactive),1.21 (inactive),0.0627 (inactive),-0.0278 (inactive),-0.147 (active),0.0246 (inactive),0.0124 (inactive),0.029 (inactive),0.0277 (inactive),136% (inactive) and 72.2% (inactive) and 143% (inactive),83% and 88.5% and 82%
CC(C)(C)NC[C@H](O)COc1nsnc1N1CCOCC1,,,,,,,,4.17 (inactive),0.99 (inactive),275 (inactive),0.57 (inactive) and -0.2 (inactive) and 0.33 (inactive),-0.0365 (inactive),0.0021 (inactive),-0.000858 (inactive),-0.0605 (inactive),-0.0488 (inactive),-0.0714 (inactive),-0.0819 (inactive),64.7% (inactive) and 81.2% (inactive) and 46% (inactive),97.8% and 98% and 104%
Cc1ccc(O)c([C@H](CCN(C(C)C)C(C)C)c2ccccc2)c1,,,,,,,,,1 (inactive),219 (inactive),,0.0975 (active),0.136 (active),-0.0487 (inactive),0.03 (inactive),0.0798 (inactive),0.0668 (inactive),0.0213 (inactive),63.7% (inactive),67.2%
C[C@]12CCC(=O)C=C1CC[C@@H]1[C@@H]2C(=O)C[C@@]2(C)[C@H]1CC[C@]2(O)C(=O)CO,,,,,,,,29.6 (inactive),0.97 (inactive),220 (inactive),0.195 (inactive),-0.034 (inactive),-0.00179 (inactive),-0.0438 (inactive),-0.0165 (inactive),-0.0316 (inactive),0.0193 (inactive),0.0155 (inactive),29.2% (inactive) and 101% (inactive) and 66.2% (inactive),48% and 86.7% and 71%
